Laboratory results published in PubChem BioAssay.

These compounds were tested on Inhibin beta A chain (activin A) (assay: small molecules binding activin A – biochemical, small-molecule microarray, 635 nm fluorescence scan, primary screen (AID 1107;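 further: mouse activin A protein probed at 4.33 µg/mL on printed slides; score merges bound-protein fluorescence near 667 nm with spot signal-to-noise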)). Settings: INHBA, higher = more signal.

Structure (SMILES)	composite z-score
COC(=O)[C@H](C)NC(=O)CCC1CC(OC(=O)NCCc2ccc(F)cc2)CC2(CCCC(COC(=O)NCC3CCCCC3)O2)O1 (stereo partly specified)	0.0532
COc1ccc2c(c1)O[C@@H](c1cccc(C(F)(F)F)c1)[C@H](O)C2=O	0.149
CCOC(=O)[C@H](Cc1ccccc1)NC(=O)CCC1CC(OC(=O)NCc2ccc3c(c2)OCO3)CC2(CCCC(COC(=O)NCCOc3ccccc3)O2)O1 (stereo partly specified)	-0.0859
CC(=O)OC[C@H]1O[C@@H](ON=C(C)C)[C@H](OC(C)=O)[C@@H](OC(C)=O)[C@@H]1OC(C)=O	-2.17
CCOC(=O)[C@H](Cc1ccccc1)NC(=O)CCC1CC(OC(=O)NCc2ccc3c(c2)OCO3)CC2(CCCC(COC(=O)NCCc3ccc(Cl)cc3)O2)O1 (stereo partly specified)	0.0209
O=C1C=C[C@@H](O)[C@@H]2[C@@H]3C(=O)N(Cc4ccccc4)C(=O)[C@@H]3CC[C@@H]12	0.181
COC(=O)C1=C(C)N(Cc2ccccc2)C2=C3C(=O)OCC[C@@H]3[C@@](O)(C(=O)OC)C(=O)N2[C@@H]1c1ccccc1	0.312
CCCNC(=O)OC[C@H]1O[C@H](CCON=C[C@@H](NS(=O)(=O)c2ccc(C)cc2)[C@H](C)C=CCC(=O)OC)C=C[C@@H]1Oc1ccc(OC)cc1	0.32
CC=CC1=C(CO)[C@H](O)[C@H]2O[C@H]2[C@@H]1O	0.161
COc1ccc(O[C@H]2C=C[C@@H](C#Cc3ccccc3)O[C@@H]2CO)cc1	1.08
COC(=O)[C@@H]1CC[C@H](C)[C@@H](c2ccc(C)cc2)N1C(=O)c1ccc(C=NOC[C@H]2O[C@H](c3ccccc3)C=C[C@@H]2Oc2ccc(OC)cc2)cc1	1.24
CON=C1c2cc(OC)ccc2O[C@H](c2cccc(OC)c2)[C@H]1O	0.593
C[C@@H]1CC[C@H]2C(=O)OC(Cc3ccccc3)CN2[C@H]1c1ccc(Br)cc1 (stereo partly specified)	0.445
C=CCOCC1CN2[C@@H](CC[C@@H](C)[C@@H]2c2ccc(Br)cc2)C(=O)O1 (stereo partly specified)	0.757
COc1ccc(COC(=O)NN=C2C[C@@H](O)[C@@H](O)[C@@H]3[C@@H]4C(=O)N(Cc5ccccc5)C(=O)[C@@H]4CC[C@@H]23)cc1	-0.0039
COC(=O)[C@H](C)NC(=O)CCC1CC(OC(=O)NCCc2ccc(F)cc2)CC2(CCCC(COC(=O)NCCOc3ccccc3)O2)O1 (stereo partly specified)	-0.455
COC(=O)[C@H](C)NC(=O)CCC1CC(OC(=O)NCCc2ccc(F)cc2)CC2(CCCC(COC(=O)NCCc3ccccc3OC)O2)O1 (stereo partly specified)	0.176
CCOC(=O)[C@H](CC(C)C)NC(=O)CCC1CC(OC(=O)NCc2ccc3c(c2)OCO3)CC2(CCCC(COC(=O)NCCC(C)C)O2)O1 (stereo partly specified)	0.16

Structure (SMILES)	composite z-score
C=C(C)C(=O)OC[C@H]1CN2[C@@H](CC[C@@H](C)[C@@H]2c2ccc(Br)cc2)C(=O)O1	1.26
CO[C@@H]1COC(=O)[C@H](COCc2ccccc2)NC(=O)CC=C[C@@H](C)[C@H](OC)COC(=O)[C@@H](C)NC(=O)CC=C[C@H]1C	1.84
O=C1C[C@H](c2ccccc2)[C@H](c2ccc(Br)cc2)O1	0.266
CC(CCN1CCCc2nc(C)c(C)cc21)=NO[C@H](C)c1cn([C@H](CO)Cc2ccccc2)nn1	1.11
COC(=O)[C@@H]1CC[C@H](C)[C@@H](c2ccc(Br)cc2)N1C(=O)C(F)(F)F	0.237
CC(CCN1CCCc2nc(C)c(C)cc21)=NOC[C@@H](O)COCc1ccco1	1.96
C#CCCCON=C1C[C@@H](O)[C@@H](O)[C@@H]2[C@@H]3C(=O)N([C@@H](C)c4ccccc4)C(=O)[C@@H]3CC[C@@H]12	0.718
O=C1C2=CC[C@H]3C(=O)N(Cc4ccccc4)C(=O)[C@H]3[C@H]2[C@H](O)[C@@H]2O[C@H]12	-0.0664
CC(CCC(=O)OC[C@H]1O[C@H](C#Cc2ccccc2)C=C[C@@H]1Oc1ccc(C)cc1)=NOC(C)CN1CCCCc2nc(C)c(C)cc21 (stereo partly specified)	0.69
CCOC(=O)NN=C1C[C@@H](O)[C@@H](O)[C@@H]2[C@@H]3C(=O)N(CC)C(=O)[C@@H]3CC[C@H]12	-0.145
CON=C(C)CCN1CCCCc2nc(C)c(C)cc21	1.52
CO[C@@H](C1CCCCC1)[C@@H](C)[C@H](OCc1cccc(Br)c1)[C@@H](C)CO	0.247
O=C1CCCC=C1C(O)COCc1ccccc1 (stereo unspecified)	0.53
C=CC[C@@H]1C=C[C@H](ON=CC[C@@H]2C=C[C@H](OC(C)=O)[C@@H](COC(C)=O)O2)[C@@H](CO)O1	0.211
C[C@]12CCC3c4ccc(OCC5CO5)cc4CCC3C1CC[C@@H]2O (stereo partly specified)	0.944
COC(=O)[C@@H]1CC[C@H](C)[C@@H](c2ccc(Br)cc2)N1C[C@@H](O)CN=[N+]=[N-]	-0.28
O=C1CCCC=C1C(O)C1CCCCC1 (stereo unspecified)	0.615
CCOC(=O)[C@H](CC(C)C)NC(=O)CCC1CC(OC(=O)NCc2ccc3c(c2)OCO3)CC2(CCCC(COC(=O)NCCc3ccccc3OC)O2)O1 (stereo partly specified)	-0.344
